The full ranking holds about 16,000 sequences; the median of “rpm ratio (pull-down/input)” is about 0.5, and the highest 2% start at about 5.5. This excerpt belongs to a sample that is enriched for the highest values.
The sequences below were run against T1, MBP-FoxP3dN (Mus musculus, UniProt Q99JB6 188-423) (assay: PD-seq (MBP pull-down with sequencing); 20 mM Tris-HCl pH 7.5, 100 mM NaCl, 1.5 mM MgCl2, 0.4 uM protein, 0.1 uM dsDNA library, 30 min, room temperature, amylose pull-down; high values mean tight binding). Details: protein: recombinant; tags: His6-MBP; chain copies: 2; dsDNA, one strand shown.
T1 sequence: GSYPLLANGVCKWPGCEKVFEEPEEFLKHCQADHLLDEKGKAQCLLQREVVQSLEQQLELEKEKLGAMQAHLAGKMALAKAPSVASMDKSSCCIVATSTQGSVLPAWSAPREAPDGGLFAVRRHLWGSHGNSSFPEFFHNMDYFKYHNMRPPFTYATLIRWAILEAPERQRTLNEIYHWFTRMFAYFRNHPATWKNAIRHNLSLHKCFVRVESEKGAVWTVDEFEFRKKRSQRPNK
Method in brief: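 His6-MBP-tagged mouse FoxP3 or FoxP1 fragment lacking the N-terminus, expressed in E. coli, was mixed at 0.4 µM with 0.1 µM Klenow-filled double-stranded degenerate DNA library. Incubation was 30 min at room temperature in Tris pH 7.5 buffer with NaCl and MgCl2. Complexes were caught on amylose resin and washed three times; DNA was released with proteinase K, PCR-barcoded and Illumina-sequenced. Binding is reads-per-million enrichment, pull-down over input, with replicates pooled.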

Q: How did the binding signal turn out when “GATGATTGTTCTCCCAGCTGATGAATTTAAGGATTCGAGTAAACAAATTTTCCTAATCTTTCTGTTCAAGCGCCATCTAC” was run?
A: 0.302 RPM ratio (pull-down/input)

Q: “GATGATTGTTCTCCCAGCTGATGAATTGTGGCTGTCGAGTAAACAAATTTTCCTAATCTTTCTGTTCAAGCGCCATCTAC” was tested. Which binding signal did it give?
A: 1.13 RPM ratio (pull-down/input)

Q: How did the binding signal turn out when “GATGATTGTTCTCCCAGCTGATGAATTTTTATTGTCGAGTAAACAAATTTTCCTAATCTTTCTGTTCAAGCGCCATCTAC” was run?
A: 0.972 RPM ratio (pull-down/input)

Q: “GATGATTGTTCTCCCAGCTGATGAATTTGCTTTATCGAGTAAACAAATTTTCCTAATCTTTCTGTTCAAGCGCCATCTAC” was tested. Which binding signal did it give?
A: 3.94 RPM ratio (pull-down/input)

Q: For “GATGATTGTTCTCCCAGCTGATGAATTGAGCTGGTCGAGTAAACAAATTTTCCTAATCTTTCTGTTCAAGCGCCATCTAC”, which binding signal is on record?
A: 0.419 RPM ratio (pull-down/input)

Q: Which binding signal does the source give for “GATGATTGTTCTCCCAGCTGATGAATTACTTACATCGAGTAAACAAATTTTCCTAATCTTTCTGTTCAAGCGCCATCTAC” here?
A: 0.574 RPM ratio (pull-down/input)

Q: “GATGATTGTTCTCCCAGCTGATGAATTGGATCGTTCGAGTAAACAAATTTTCCTAATCTTTCTGTTCAAGCGCCATCTAC” was tested. Which binding signal did it give?
A: 0.402 RPM ratio (pull-down/input)

Q: Which binding signal does the source give for “GATGATTGTTCTCCCAGCTGATGAATTTCAAGTTTCGAGTAAACAAATTTTCCTAATCTTTCTGTTCAAGCGCCATCTAC” here?
A: 0.283 RPM ratio (pull-down/input)

Q: “GATGATTGTTCTCCCAGCTGATGAATTGGGTGTTTCGAGTAAACAAATTTTCCTAATCTTTCTGTTCAAGCGCCATCTAC” was tested. Which binding signal did it give?
A: 1.38 RPM ratio (pull-down/input)

Q: With “GATGATTGTTCTCCCAGCTGATGAATTTCTTTTATCGAGTAAACAAATTTTCCTAATCTTTCTGTTCAAGCGCCATCTAC” as the sequence, how does the binding signal read?
A: 0.545 RPM ratio (pull-down/input)

Q: “GATGATTGTTCTCCCAGCTGATGAATTTCATAGGTCGAGTAAACAAATTTTCCTAATCTTTCTGTTCAAGCGCCATCTAC” was tested. Which binding signal did it give?
A: 0.343 RPM ratio (pull-down/input)

Q: How did the binding signal turn out when “GATGATTGTTCTCCCAGCTGATGAATTATGTATTTCGAGTAAACAAATTTTCCTAATCTTTCTGTTCAAGCGCCATCTAC” was run?
A: 4.76 RPM ratio (pull-down/input)

Q: With “GATGATTGTTCTCCCAGCTGATGAATTTACTGGCTCGAGTAAACAAATTTTCCTAATCTTTCTGTTCAAGCGCCATCTAC” as the sequence, how does the binding signal read?
A: 0.472 RPM ratio (pull-down/input)

Q: Which binding signal does the source give for “GATGATTGTTCTCCCAGCTGATGAATTAACCGATTCGAGTAAACAAATTTTCCTAATCTTTCTGTTCAAGCGCCATCTAC” here?
A: 0.251 RPM ratio (pull-down/input)

Q: For “GATGATTGTTCTCCCAGCTGATGAATTGGTCTCTTCGAGTAAACAAATTTTCCTAATCTTTCTGTTCAAGCGCCATCTAC”, which binding signal is on record?
A: 0.388 RPM ratio (pull-down/input)

Q: For “GATGATTGTTCTCCCAGCTGATGAATTTGTTGCATCGAGTAAACAAATTTTCCTAATCTTTCTGTTCAAGCGCCATCTAC”, which binding signal is on record?
A: 7.07 RPM ratio (pull-down/input)

Q: With “GATGATTGTTCTCCCAGCTGATGAATTCTTTTGTTCGAGTAAACAAATTTTCCTAATCTTTCTGTTCAAGCGCCATCTAC” as the sequence, how does the binding signal read?
A: 0.487 RPM ratio (pull-down/input)

Q: Which binding signal does the source give for “GATGATTGTTCTCCCAGCTGATGAATTTTGGGCATCGAGTAAACAAATTTTCCTAATCTTTCTGTTCAAGCGCCATCTAC” here?
A: 0.782 RPM ratio (pull-down/input)

Q: Which binding signal does the source give for “GATGATTGTTCTCCCAGCTGATGAATTTTTTGTTTCGAGTAAACAAATTTTCCTAATCTTTCTGTTCAAGCGCCATCTAC” here?
A: 0.423 RPM ratio (pull-down/input)

Q: With “GATGATTGTTCTCCCAGCTGATGAATTATGGCATTCGAGTAAACAAATTTTCCTAATCTTTCTGTTCAAGCGCCATCTAC” as the sequence, how does the binding signal read?
A: 5.55 RPM ratio (pull-down/input)

Q: With “GATGATTGTTCTCCCAGCTGATGAATTCATTCCGTCGAGTAAACAAATTTTCCTAATCTTTCTGTTCAAGCGCCATCTAC” as the sequence, how does the binding signal read?
A: 0.236 RPM ratio (pull-down/input)

Q: For “GATGATTGTTCTCCCAGCTGATGAATTACTCCAGTCGAGTAAACAAATTTTCCTAATCTTTCTGTTCAAGCGCCATCTAC”, which binding signal is on record?
A: 0.213 RPM ratio (pull-down/input)

Q: How did the binding signal turn out when “GATGATTGTTCTCCCAGCTGATGAATTCTGCCACTCGAGTAAACAAATTTTCCTAATCTTTCTGTTCAAGCGCCATCTAC” was run?
A: 6.04 RPM ratio (pull-down/input)

Q: For “GATGATTGTTCTCCCAGCTGATGAATTTTACTCATCGAGTAAACAAATTTTCCTAATCTTTCTGTTCAAGCGCCATCTAC”, which binding signal is on record?
A: 0.402 RPM ratio (pull-down/input)

Q: “GATGATTGTTCTCCCAGCTGATGAATTGTTTTTGTCGAGTAAACAAATTTTCCTAATCTTTCTGTTCAAGCGCCATCTAC” was tested. Which binding signal did it give?
A: 4.16 RPM ratio (pull-down/input)

Q: “GATGATTGTTCTCCCAGCTGATGAATTGGTTTATTCGAGTAAACAAATTTTCCTAATCTTTCTGTTCAAGCGCCATCTAC” was tested. Which binding signal did it give?
A: 4.04 RPM ratio (pull-down/input)

Q: How did the binding signal turn out when “GATGATTGTTCTCCCAGCTGATGAATTTGACGTATCGAGTAAACAAATTTTCCTAATCTTTCTGTTCAAGCGCCATCTAC” was run?
A: 1.27 RPM ratio (pull-down/input)

Q: With “GATGATTGTTCTCCCAGCTGATGAATTTTGTATGTCGAGTAAACAAATTTTCCTAATCTTTCTGTTCAAGCGCCATCTAC” as the sequence, how does the binding signal read?
A: 6.01 RPM ratio (pull-down/input)

Q: With “GATGATTGTTCTCCCAGCTGATGAATTGTAGCGGTCGAGTAAACAAATTTTCCTAATCTTTCTGTTCAAGCGCCATCTAC” as the sequence, how does the binding signal read?
A: 0.618 RPM ratio (pull-down/input)

Q: “GATGATTGTTCTCCCAGCTGATGAATTTGTATACTCGAGTAAACAAATTTTCCTAATCTTTCTGTTCAAGCGCCATCTAC” was tested. Which binding signal did it give?
A: 7.1 RPM ratio (pull-down/input)

Q: With “GATGATTGTTCTCCCAGCTGATGAATTTCATAACTCGAGTAAACAAATTTTCCTAATCTTTCTGTTCAAGCGCCATCTAC” as the sequence, how does the binding signal read?
A: 0.332 RPM ratio (pull-down/input)

Q: With “GATGATTGTTCTCCCAGCTGATGAATTGCAGCATTCGAGTAAACAAATTTTCCTAATCTTTCTGTTCAAGCGCCATCTAC” as the sequence, how does the binding signal read?
A: 5.93 RPM ratio (pull-down/input)

Reference: PMC12820563, “FoxP3 forms a head-to-head dimer in vivo and stabilizes its multimerization on adjacent microsatellites”
